{"source": "the supplement of paper PMC7411640", "note": "Structures can show the parent of a compound that is named as a salt."}
{"system": "MDA-MB-468", "assay": "phospho-S6 immunofluorescence (DAPI-normalised), per-plate z-score; higher = higher phospho-S6 signal (less pathway suppression)", "details": "co-treatment: vehicle; 24 h", "method": "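GPCR-targeted compound library (MedChemExpress HY-L006) tested on MDA-MB-468 PTEN-null TNBC cells in 384-well plates at 0.1, 1 or 10 uM, combined with vehicle, GDC0941 450 nM or lapatinib 1 uM, for 24 h. Phospho-S6 (S240/244) immunofluorescence normalised to DAPI and expressed as a per-plate z-score; values are the mean of biological triplicates.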"}
{"smiles": "COc1ccc(C(=O)c2c(C)n(CCN3CCOCC3)c3cc(I)ccc23)cc1", "note": "(compound 10 µM)", "phospho-S6 immunofluorescence (z-score)": -3.47}
{"smiles": "CN1C(=O)COc2c(C(=O)NC3CN4CCC3CC4)cc(Cl)cc21", "note": "(stereo not drawn) [Azasetron (hydrochloride)] (compound 10 µM)", "phospho-S6 immunofluorescence (z-score)": 1.23}
{"smiles": "CN(C)CCN(C)CCc1ccc(Cl)c(Cl)c1", "note": "[BD-1047 (dihydrobromide)] (compound 10 µM)", "phospho-S6 immunofluorescence (z-score)": -0.85}
{"smiles": "COc1cc2c3c(c1OC)-c1ccccc1C[C@H]3N(C)CC2", "note": "[Nuciferine] (compound 10 µM)", "phospho-S6 immunofluorescence (z-score)": 0}
{"smiles": "CN1CCC(c2c[nH]c3ccc(O)cc23)CC1", "note": "(compound 10 µM)", "phospho-S6 immunofluorescence (z-score)": 0.06}
{"smiles": "Cc1ccc2c(c1)[C@]13CCCC[C@@H]1[C@H](C2)N(C)CC3", "note": "[Dimemorfan (phosphate)] (compound 10 µM)", "phospho-S6 immunofluorescence (z-score)": 0.76}
{"smiles": "O=c1[nH]c2ccccc2n1CCCN1CCC(n2c(=O)[nH]c3cc(Cl)ccc32)CC1", "note": "[Domperidone] (compound 10 µM)", "phospho-S6 immunofluorescence (z-score)": 1.62}
{"smiles": "CC(C)(C)NCC(O)c1ccc(O)cc1Cl", "note": "(stereo not drawn) (compound 10 µM)", "phospho-S6 immunofluorescence (z-score)": 0.14}
{"smiles": "NCC(O)c1ccc(O)cc1", "note": "(stereo not drawn) [Octopamine (hydrochloride)] (compound 10 µM)", "phospho-S6 immunofluorescence (z-score)": 1.09}
{"smiles": "Cc1cccc([C@H](C)c2c[nH]cn2)c1C", "note": "[Dexmedetomidine (hydrochloride)] (compound 10 µM)", "phospho-S6 immunofluorescence (z-score)": 1.08}
{"smiles": "Oc1ccc2c3c1O[C@H]1c4[nH]c5ccccc5c4C[C@@]4(O)[C@@H](C2)N(CC2CC2)CC[C@]314", "note": "[Naltrindole (hydrochloride)] (compound 10 µM)", "phospho-S6 immunofluorescence (z-score)": -1.21}
{"smiles": "CSCC[C@H](NC(=O)[C@H](Cc1ccccc1)NC(=O)CNC(=O)CNC(=O)[C@@H](N)Cc1ccc(O)cc1)C(=O)O", "note": "(compound 10 µM)", "phospho-S6 immunofluorescence (z-score)": -0.05}
{"smiles": "CN(C)C(=O)Oc1cc(OC(=O)N(C)C)cc(C(O)CNC(C)(C)C)c1", "note": "(stereo not drawn) [Bambuterol (hydrochloride)] (compound 10 µM)", "phospho-S6 immunofluorescence (z-score)": -0.4}
{"smiles": "CNCC(O)c1ccc(O)cc1", "note": "(stereo not drawn) [Synephrine (hydrochloride)] (compound 10 µM)", "phospho-S6 immunofluorescence (z-score)": 0.24}
{"smiles": "Cc1ncc(CN2CC=C(c3ccccc3)CC2)c(N)n1", "note": "[Ro 10-5824 (dihydrochloride)] (compound 10 µM)", "phospho-S6 immunofluorescence (z-score)": 0.42}
{"smiles": "CCC(COC(=O)c1cc(OC)c(OC)c(OC)c1)(c1ccccc1)N(C)C", "note": "(stereo not drawn) [Trimebutine (maleate)] (compound 10 µM)", "phospho-S6 immunofluorescence (z-score)": 0.51}
{"smiles": "CC(C)C[C@H](NC(=O)[C@H](Cc1ccccc1)NC(=O)CNC(=O)[C@@H](C)NC(=O)[C@@H](N)Cc1ccc(O)cc1)C(=O)O", "note": "[[D-Ala2]leucine-enkephalin] (compound 10 µM)", "phospho-S6 immunofluorescence (z-score)": 1.34}
{"smiles": "COc1ccc2c(c1OC)CN1CCc3cc4c(cc3C1C2)OCO4", "note": "(stereo not drawn) [Tetrahydroberberine] (compound 10 µM)", "phospho-S6 immunofluorescence (z-score)": -0.52}
{"smiles": "CN1C[C@H](C(=O)N[C@]2(C)O[C@@]3(O)[C@@H]4CCCN4C(=O)[C@H](Cc4ccccc4)N3C2=O)C[C@@H]2c3cccc4[nH]cc(c34)C[C@H]21", "note": "[Dihydroergotamine (mesylate)] (compound 10 µM)", "phospho-S6 immunofluorescence (z-score)": 0.86}
{"smiles": "CN1CCC2=C(C1)c1ccccc1Cc1ccccc12", "note": "[Setiptiline] (compound 10 µM)", "phospho-S6 immunofluorescence (z-score)": -0.24}
{"smiles": "CN1CCC(C(=O)c2cccc(NC(=O)c3c(F)cc(F)cc3F)n2)CC1", "note": "[Lasmiditan (hydrochloride)] (compound 10 µM)", "phospho-S6 immunofluorescence (z-score)": -0.09}
{"smiles": "Cc1ccc2c(c1)C1(CCN(CCc3nc(-c4ccccc4)oc3C)CC1)OC(=O)N2", "note": "(compound 10 µM)", "phospho-S6 immunofluorescence (z-score)": 0.89}
{"smiles": "CN1[C@@H]2C[C@@H](OC(=O)[C@H](CO)c3ccccc3)C[C@H]1[C@@H]1O[C@@H]12", "note": "[Scopolamine (hydrobromide)] (compound 10 µM)", "phospho-S6 immunofluorescence (z-score)": 0.68}
